Compounds with a hit are over-represented: about 5.3% of the library has one in this group of screens.
Six1-Eya2 inh: blocks human Six1 binding to Eya2. Q15475+O00167. AlphaScreen GST-Six1/His-Eya2 binding, biochemical; hits give low values. activity change, % (no concentration beside the values). 360,000 compounds, 0.56% hits. AID 651725; in the data active = activity change below about -65%; inconclusive = mostly about -30% to -63%; note: % is set by controls: 0 for no effect and ±100 for the full control effect
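GST-Six1 + His-Eya2 (5X stock: 250/500 nM); Tris pH 8.0, 300 mM NaCl, 0.05% BSA, 0.02% Tween 20; GSH donor/Ni acceptor beads; 1 h 37 °C dark; AlphaScreen readout.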
JMJD2A Tudor: blocks the human JMJD2A Tudor domain; O75164; AlphaScreen JMJD2A-Tudor / H3K4me3 peptide binding; Potency, µM (titrated, usually from 114 µM), for inactives: top-dose activity change, negative = inhibition, usual class: inhibitors; 390,000 compounds, 4.4% hits; AID 504339; note: potency is the fitted concentration of half-maximal effect; % is set by controls: 0 for no effect and ±100 for the full control effect; nearly all actives have a fitted effect of over 50% in size
HP1b binding inh: blocks HP1-beta chromodomain binding to methylated histone tails; P83916; 390,000 compounds, 0.56% hits; Potency, µM (titrated, usually from 114 µM), without a hit: at the top dose activity change, negative = inhibition, actives largely listed as inhibitors; AlphaScreen HP1-beta / biotin-H3K9me3 peptide binding; AID 540317; note: potency is the fitted concentration of half-maximal effect; nearly all actives have a fitted effect of over 70% in size
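AlphaScreen: HP1-beta (50 nM) preformed 30 min with biotin-H3(1-18)K9me3 peptide (50 nM) in PBS pH 7.4, 0.01% Tween-20. Compound added for 30 min at RT, then streptavidin donor/nickel chelate acceptor beads (10 ug/mL) for 30 min.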
TDP1 block: TDP1 (human) enzyme inhibition. recombinant TDP1, AlphaScreen DNA substrate cleavage. Potency, µM (series often up to 130 µM), for the others: at the top dose activity change, negative = inhibition, most hits filed as inhibitors. 350,000 compounds, 0.28% hits; note: potency is the fitted concentration of half-maximal effect; % is set by controls: 0 for no effect and ±100 for the full control effect; nearly all actives have a fitted effect of over 40% in size
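Enzyme-compound mixtures sat 15 min at room temperature, followed by a 5 min reaction with 15 nM final substrate and 10 min with AlphaScreen beads. Recombinant human Tdp1 was used at 1 nM final.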
CtBP-E1A blk: CtBP/E1A binding inhibition; AlphaScreen GST-E1A/His-CtBP binding, 1536-well; hits give low values; activity change, % (test concentration not listed); 340,000 compounds, 0.49% hits; AID 651724; in the data active = activity change below about -65%; inconclusive = mostly about -30% to -63%; note: % is set by controls: 0 for no effect and ±100 for the full control effect
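Homogeneous bead-based format: GST-tagged E1A captured on glutathione donor beads, His-tagged CtBP on nickel acceptor beads; compounds precede bead addition by 2 h at 37 °C.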
BAZ2B inh: inhibitors of human BAZ2B bromodomain; AID 504333; AlphaScreen BAZ2B-H3K14Ac peptide displacement; Potency, µM (series often up to 114 µM), for inactives: top-dose activity change, negative = inhibition, actives largely listed as inhibitors; 360,000 compounds, 4.4% hits; Q9UIF8; note: potency is the fitted concentration of half-maximal effect; % is set by controls: 0 for no effect and ±100 for the full control effect; nearly all actives have a fitted effect of over 60% in size
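BAZ2B (50 nM) with biotin-H3(5-23)K14Ac peptide (50 nM) in PBS pH 7.4, 0.01% Tween-20, preformed 30 min, then compound 30 min at room temperature; top concentration 110uM. AlphaScreen streptavidin donor/nickel chelate acceptor beads (10 ug/mL final), 20 min dark, signal read.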
Starred values were filed as active, the others as inactive; ? = inconclusive; / = no result given; [ ] = dose if it differs, or a comment. Unless noted, calls come from the whole dose curve; as a rule, active = well fitted inhibition curve with a large enough effect; inconclusive = small, poorly fitted or top-dose-only effect; inactive = no such curve, though single readings can be large or run the other way.

SMILES | Six1-Eya2 inh | JMJD2A Tudor | HP1b binding inh | TDP1 block | CtBP-E1A blk | BAZ2B inh
CCSc1nc2cc(S(=O)(=O)N3CCOCC3)ccc2o1 | 1 | 28µM* | ? | 1% | 5 | /
CC(C)C[C@@H](CN)NC(=O)c1nc[nH]c1C(=O)N[C@@H](C)C(=O)CNC[C@H](CC(C)C)NC(=O)c1nc[nH]c1C(=O)N[C@@H](Cc1ccccc1)C(=O)O | -4 | 79µM* | 48% | / | -8 | /
COCCNC(=S)Nc1ccc(N2CCCCC2)cc1 | -3 | ? | ? | 2% | -11 | 50µM*
CCOc1ccc(N2CC(c3nc4ccccc4n3CCCOc3ccccc3OC)CC2=O)cc1 (stereo unspecified) | / | -14% | 17% | 0% | / | -5%
CC(=O)N1c2c(cc(Br)cc2S(=O)(=O)N2CCN(c3cccc(Cl)c3)CC2)CC1C (stereo unspecified) | / | -26% | 13% | 0% | / | -11%
O=C1CSC(=Nc2ccc(Cl)cc2)N1Cc1ccco1 | -6 | -5% | 42% | / | 6 | 1%
Cc1ccccc1Nc1c(-c2ccccn2)nc2ccccn12 | -91* | 50µM* | -5% | 8% | / | 10µM*
O=c1c2ccccc2sc2ccccc12 | -9 | -13% | 19% | / | ? | /
COC(=O)c1ccccc1N(C)S(=O)(=O)c1cc2c3c(c1)CC(=O)N3CCC2 | / | -11% | 25%[57 µM] | 3% | / | -19%
CCOC(=O)C1Nc2ccc(OC(F)(F)F)cc2C2C=CCC12 (stereo unspecified) | -17 | 25µM* | ? | / | -26 | /
COCCN(CCOC)c1nc(C)nc2c1nc(-c1ccccc1)n2CCCN1CCCCC1C (stereo unspecified) | / | / | / | 6% | / | /
O=C(NNC(=S)NC(=O)c1cccnc1)c1ccc(Cl)cc1 | 0 | ? | -17% | 8% | -1 | 9%[57.1 µM]
Cc1ccc(/C=C/C(=O)Nc2cccc(S(=O)(=O)N3CCOCC3)c2)o1 | -6 | -28% | 50µM* | 1% | 0 | -32%
COC(=O)c1cc(NC(=O)Cc2ccc(OC)c(OC)c2)cc(C(=O)OC)c1 | -2 | 45µM* | 3% | 4% | -2 | 3%
CC1CCN(C(=O)CSc2nc3ncccc3[nH]2)CC1 | -1 | -5% | -2% | 0% | / | -7%
CCCn1c(SCc2nc(-c3cc(OC)ccc3OC)no2)nnc1-c1ccc(Cl)cc1 | / | -27% | 20% | 5% | / | -25%
O=C1/C(=C/c2cccs2)SC(=S)N1c1ccccc1 | -1 | 1% | 24% | 1% | -7 | -4%
CC(=O)c1c(C)oc2ccc(N(C(=O)Oc3ccccc3)S(=O)(=O)c3ccc(C(C)(C)C)cc3)cc12 | / | -13% | 23% | 1%[12.3 µM] | / | -20%
Cc1cc(S(=O)(=O)NC2CCCCC2)ccc1OCC(=O)NCc1ccccn1 | -6 | 28µM* | 21% | -6% | -11 | -27%
CCOC(=O)c1cc(S(=O)(=O)Nc2cc(OC)ccc2OC)[nH]n1 | / | ? | -4%[57 µM] | -1% | / | -36%
O=c1[nH]c2ccc(Cl)cc2c(-c2ccccc2)c1CN1CCOCC1 | -73* | ? | 2% | 9% | -81* | -9%
Cc1ccsc1/C=N/n1c(-c2ccncc2)n[nH]c1=S | 8 | 3.2µM* | -17% | -6% | 29 | -35%
O=C(Nc1ccc2c(c1)OCCO2)N1CCN(c2ccc(F)cc2)CC1 | 0 | -25% | -5% | 0% | 2 | ?
c1cc(CN2CCN(C3CCCCCC3)CC2)ccn1 | 2 | 20µM* | ? | -13% | / | /
Cc1n(CC(O)COCc2ccccc2)c2ccccc2[n+]1C (stereo unspecified) | -2 | -8% | 24% | 5% | 2 | 56µM*
CCOc1ccc(-c2csc(NC(=O)c3cccc(N4C(=O)CCC4=O)c3)n2)cc1 | -5 | 0% | 0% | -12% | 3 | -17%
C=CCn1c(SCC(=O)NCC2CCCO2)nc2scc(-c3ccco3)c2c1=O (stereo unspecified) | -4 | -29% | -7% | 50µM* | -9 | ?
OCCN1CCN(c2ncnc3c2c(-c2ccccc2)cn3-c2ccc(Br)cc2)CC1 | -16 | 35µM* | -33% | 5% | 3 | 45µM*
